# Test results: PubChem BioAssay AID1159580 (chemical genetic matrix, 2015)
# Out of some 5,500 compounds screened, about 2,000 (36%) were called active. Another 18% or so got no clear call; they are omitted. Some of the results follow. Unmarked numbers belong to inactive results. Cut-off read from the data, not from the text of the source: active = normalized growth mostly below about 0.91 (no sharp cut-off); inconclusive = no clear call, values can overlap the other calls; inactive = mostly above about 0.92.
# Assay: chemical genetic growth profiling, strain panel (AID 1159580);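 note: tested at 20 µM; growth read once vehicle control cultures reached saturation at 30 °C; 1 = growth at the plate median or of vehicle wells; lower values mean less growth of the strain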
# Details: growth OD
# [1] = S. cerevisiae deletion strains, locus YAL013W, strain DEP1, hits give low values
# [2] = S. cerevisiae deletion strains, locus YBR229C, strain ROT2, hits give low values
# [3] = S. cerevisiae deletion strains, locus YDL101C, strain DUN1, hits give low values
# [4] = S. cerevisiae deletion strains, locus YDL134C, strain PPH21, hits give low values
# [5] = S. cerevisiae deletion strains, locus YDR150W, strain NUM1, hits give low values
# [6] = S. cerevisiae deletion strains, locus YEL061C, strain CIN8, hits give low values
# [7] = S. cerevisiae deletion strains, locus YGR078C, strain PAC10, hits give low values
# [8] = S. cerevisiae deletion strains, locus YHR030C, strain SLT2, hits give low values
# [9] = S. cerevisiae deletion strains, locus YHR087W, strain rtc3, hits give low values
# [10] = S. cerevisiae deletion strains, locus YJR043C, strain POL32, hits give low values
# [11] = S. cerevisiae deletion strains, locus YJR075W, strain HOC1, hits give low values
# [12] = S. cerevisiae deletion strains, locus YLR039C, strain RIC1, hits give low values
# [13] = S. cerevisiae deletion strains, locus YLR058C, strain SHM2 (second series), hits give low values
# [14] = S. cerevisiae deletion strains, locus YLR085C, strain ARP6, hits give low values
# [15] = S. cerevisiae deletion strains, locus YLR262C, strain YPT6, hits give low values
# [16] = S. cerevisiae deletion strains, locus YML094W, strain GIM5, hits give low values
# [17] = S. cerevisiae deletion strains, locus YMR219W, strain ESC1, hits give low values
# [18] = S. cerevisiae deletion strains, locus YMR263W, strain SAP30, hits give low values
# [19] = S. cerevisiae deletion strains, locus YNL153C, strain GIM3, hits give low values
# [20] = S. cerevisiae deletion strains, locus YNL298W, strain CLA4 (second series), hits give low values
# [21] = S. cerevisiae deletion strains, locus YNL322C, strain KRE1, hits give low values
# [22] = S. cerevisiae deletion strains, locus YNR030W, strain Alg12, hits give low values
# [23] = S. cerevisiae deletion strains, locus YPL055C, strain LGE1, hits give low values
# [24] = S. cerevisiae deletion strains, locus YPL241C, strain CIN2, hits give low values
# [25] = S. cerevisiae deletion strains, locus YPR135W, strain CTF4, hits give low values
smiles,measurement,setting,value
CC(=O)Nc1cccc(-n2nnc(SCc3ccccc3)n2)c1,normalized growth,[1],1.02
same,normalized growth,[2],1.01
same,normalized growth,"S. cerevisiae deletion strains, locus YCL061C, strain MRC1, hits give low values",1.03
same,normalized growth,[3],0.995
same,normalized growth,[4],0.988
same,normalized growth,[5],1.03
same,normalized growth,[6],1
same,normalized growth,[7],1.02
same,normalized growth,"S. cerevisiae deletion strains, locus YGR229C, strain SMI1, hits give low values",0.986
same,normalized growth,[8],1.06
same,normalized growth,[9],0.988
same,normalized growth,[10],1.02
same,normalized growth,[11],1.03
same,normalized growth,[12],0.976
same,normalized growth,[13],0.997
same,normalized growth,[14],0.949
same,normalized growth,[15],1.1
same,normalized growth,[16],0.982
same,normalized growth,[17],0.993
same,normalized growth,[18],1.01
same,normalized growth,[19],1.02
same,normalized growth,[20],1.01
same,normalized growth,[21],1.01
same,normalized growth,[22],1.01
same,normalized growth,[23],0.968
same,normalized growth,[24],0.958
same,normalized growth,[25],1.08
O=C(Nc1c(Br)c(C2CC2)nn1-c1ccccc1)C(Cl)(Cl)Cl,normalized growth,"S. cerevisiae deletion strains, locus YAR019C, strain CDC15, hits give low values",0.92
same,normalized growth,"S. cerevisiae deletion strains, locus YBL105C, strain PKC1, hits give low values",0.913
same,normalized growth,"S. cerevisiae deletion strains, locus YBR135W, strain CKS1, hits give low values",0.914
same,normalized growth,"S. cerevisiae deletion strains, locus YBR136W, strain MEC1, hits give low values",0.923
same,normalized growth,"S. cerevisiae deletion strains, locus YBR160W, strain CDC28, hits give low values",0.92
same,normalized growth,"S. cerevisiae deletion strains, locus YDL017W, strain CDC7, hits give low values",0.929
same,normalized growth,"S. cerevisiae deletion strains, locus YDL028C, strain MPS1, hits give low values",0.93
same,normalized growth,[3],0.927
same,normalized growth,"S. cerevisiae deletion strains, locus YDL108W, strain KIN28, hits give low values",0.925
same,normalized growth,"S. cerevisiae deletion strains, locus YDL132W, strain cdc53, hits give low values",0.917
same,normalized growth,"S. cerevisiae deletion strains, locus YDL214C, strain PRR2, hits give low values",0.897
same,normalized growth,"S. cerevisiae deletion strains, locus YDR052C, strain DBF4, hits give low values",0.918
same,normalized growth,"S. cerevisiae deletion strains, locus YDR054C, strain cdc34, hits give low values",0.921
same,normalized growth,"S. cerevisiae deletion strains, locus YDR226W, strain ADK1, hits give low values",0.909
same,normalized growth,"S. cerevisiae deletion strains, locus YDR477W, strain SNF1, hits give low values",0.826
same,normalized growth,"S. cerevisiae deletion strains, locus YER123W, strain YCK3, hits give low values",0.769
same,normalized growth,"S. cerevisiae deletion strains, locus YER133W, strain GLC7, hits give low values",0.802
same,normalized growth,"S. cerevisiae deletion strains, locus YFL009W, strain cdc4, hits give low values",0.92
same,normalized growth,"S. cerevisiae deletion strains, locus YFL029C, strain CAK1, hits give low values",0.92
same,normalized growth,"S. cerevisiae deletion strains, locus YFR003C, strain YPI1, hits give low values",0.922
same,normalized growth,"S. cerevisiae deletion strains, locus YFR019W, strain FAB1, hits give low values",0.932
same,normalized growth,"S. cerevisiae deletion strains, locus YFR028C, strain CDC14, hits give low values",0.908
same,normalized growth,"S. cerevisiae deletion strains, locus YGR040W, strain KSS1, hits give low values",0.784
same,normalized growth,"S. cerevisiae deletion strains, locus YGR052W, strain FMP48, hits give low values",0.856
same,normalized growth,"S. cerevisiae deletion strains, locus YGR092W, strain DBF2, hits give low values",0.693
same,normalized growth,[8],0.896
same,normalized growth,"S. cerevisiae deletion strains, locus YHR079C, strain IRE1, hits give low values",0.919
same,normalized growth,"S. cerevisiae deletion strains, locus YHR082C, strain KSP1, hits give low values",0.919
same,normalized growth,"S. cerevisiae deletion strains, locus YHR205W, strain SCH9, hits give low values",0.821
same,normalized growth,"S. cerevisiae deletion strains, locus YIL147C, strain SLN1, hits give low values",0.932
same,normalized growth,"S. cerevisiae deletion strains, locus YJL095W, strain BCK1, hits give low values",0.824
same,normalized growth,"S. cerevisiae deletion strains, locus YJL128C, strain PBS2, hits give low values",0.908
same,normalized growth,"S. cerevisiae deletion strains, locus YJL157C, strain FAR1, hits give low values",0.904
same,normalized growth,"S. cerevisiae deletion strains, locus YJR016C, strain ILV3, hits give low values",0.929
same,normalized growth,"S. cerevisiae deletion strains, locus YJR066W, strain TOR1 (second series), hits give low values",0.832
same,normalized growth,"S. cerevisiae deletion strains, locus YJR066W, strain TOR1, hits give low values",0.86
same,normalized growth,"S. cerevisiae deletion strains, locus YKL048C, strain ELM1, hits give low values",0.802 (active)
same,normalized growth,"S. cerevisiae deletion strains, locus YKL067W, strain YNK1, hits give low values",0.897
same,normalized growth,"S. cerevisiae deletion strains, locus YKL101W, strain HSL1, hits give low values",0.882
same,normalized growth,"S. cerevisiae deletion strains, locus YKL193C, strain SDS22, hits give low values",0.921
same,normalized growth,"S. cerevisiae deletion strains, locus YKL203C, strain TOR2, hits give low values",0.879
same,normalized growth,"S. cerevisiae deletion strains, locus YLR113W, strain HOG1, hits give low values",0.858 (active)
same,normalized growth,"S. cerevisiae deletion strains, locus YLR133W, strain CKI1, hits give low values",0.871
same,normalized growth,"S. cerevisiae deletion strains, locus YLR403W, strain SFP1, hits give low values",0.714
same,normalized growth,"S. cerevisiae deletion strains, locus YML070W, strain DAK1, hits give low values",0.901
same,normalized growth,"S. cerevisiae deletion strains, locus YMR001C, strain CDC5, hits give low values",0.922
same,normalized growth,"S. cerevisiae deletion strains, locus YMR205C, strain PFK2 (second series), hits give low values",0.883
same,normalized growth,"S. cerevisiae deletion strains, locus YMR277W, strain FCP1, hits give low values",0.915
same,normalized growth,"S. cerevisiae deletion strains, locus YNL006W, strain LST8, hits give low values",0.921
same,normalized growth,"S. cerevisiae deletion strains, locus YNL020C, strain ARK1, hits give low values",0.878
same,normalized growth,"S. cerevisiae deletion strains, locus YNL161W, strain CBK1, hits give low values",0.925
same,normalized growth,"S. cerevisiae deletion strains, locus YNL183C, strain NPR1, hits give low values",0.864
same,normalized growth,"S. cerevisiae deletion strains, locus YNL207W, strain RIO2, hits give low values",0.928
same,normalized growth,"S. cerevisiae deletion strains, locus YNL222W, strain SSU72, hits give low values",0.928
same,normalized growth,"S. cerevisiae deletion strains, locus YNL307C, strain MCK1 (second series), hits give low values",0.812
same,normalized growth,"S. cerevisiae deletion strains, locus YOL078W, strain AVO1, hits give low values",0.912
same,normalized growth,"S. cerevisiae deletion strains, locus YOL136C, strain PFK27, hits give low values",0.895
same,normalized growth,"S. cerevisiae deletion strains, locus YOR061W, strain CKA2, hits give low values",0.872
same,normalized growth,"S. cerevisiae deletion strains, locus YOR119C, strain RIO1, hits give low values",0.822
same,normalized growth,"S. cerevisiae deletion strains, locus YOR231W, strain MKK1, hits give low values",0.898
same,normalized growth,"S. cerevisiae deletion strains, locus YOR329C, strain SCD5, hits give low values",0.925
same,normalized growth,"S. cerevisiae deletion strains, locus YPL031C, strain PHO85, hits give low values",0.814
same,normalized growth,"S. cerevisiae deletion strains, locus YPL153C, strain RAD53, hits give low values",0.82
same,normalized growth,"S. cerevisiae deletion strains, locus YPL204W, strain HRR25, hits give low values",0.735
same,normalized growth,"S. cerevisiae deletion strains, locus YPL209C, strain IPL1, hits give low values",0.922
same,normalized growth,"S. cerevisiae deletion strains, locus YPL256C, strain CLN2, hits give low values",0.961
same,normalized growth,"S. cerevisiae deletion strains, locus YPR025C, strain CCL1, hits give low values",0.923
same,normalized growth,"S. cerevisiae deletion strains, locus YPR106W, strain ISR1, hits give low values",0.935
same,normalized growth,"S. cerevisiae deletion strains, locus YPR111W, strain DBF20, hits give low values",0.925
same,normalized growth,"S. cerevisiae deletion strains, strain NNK1, hits give low values",0.944
same,normalized growth,"S. cerevisiae deletion strains, strain TSCII, hits give low values",0.92
Cc1cc(NC(=O)C(Cl)(Cl)Cl)n(-c2ccccc2)n1,normalized growth,[1],0.984
same,normalized growth,[2],0.987
same,normalized growth,[3],0.995
same,normalized growth,[4],0.936
same,normalized growth,[5],0.898
same,normalized growth,[6],0.994
same,normalized growth,[7],0.984
same,normalized growth,[8],0.888
same,normalized growth,[9],0.97
same,normalized growth,"S. cerevisiae deletion strains, locus YJL187C, strain SWE1, hits give low values",0.979
same,normalized growth,[10],0.987
same,normalized growth,[11],1
same,normalized growth,[12],0.678 (active)
same,normalized growth,[13],0.985
same,normalized growth,[14],0.948
same,normalized growth,[15],0.728 (active)
same,normalized growth,[16],1.02
same,normalized growth,[17],0.991
same,normalized growth,[18],0.982
same,normalized growth,"S. cerevisiae deletion strains, locus YMR307W, strain GAS1, hits give low values",1.02
same,normalized growth,"S. cerevisiae deletion strains, locus YNL128W, strain TEP1, hits give low values",0.975
same,normalized growth,[19],1
same,normalized growth,[20],0.978
same,normalized growth,[21],0.97
same,normalized growth,[22],0.974
same,normalized growth,"S. cerevisiae deletion strains, locus YOL006C, strain TOP1, hits give low values",0.864
same,normalized growth,[23],1.04
same,normalized growth,[24],1
same,normalized growth,[25],0.838
same,normalized growth,"S. cerevisiae strains, strain wild type, hits give low values",0.96
